In the supplement of paper PMC12819154, “High-throughput peptide-centric local stability assay extends protein–ligand identification to membrane proteins, tissues and bacteria” (Nature Structural & Molecular Biology, 2025):

Tests used:
staurosporine [1] = compound: T1, CN[C@@H]1C[C@H]2O[C@@](C)([C@@H]1OC)n1c3ccccc3c3c4c(c5c6ccccc6n2c5c31)C(=O)NC4 [staurosporine]; test: log2 fold change of tryptic peptide abundance, ligand vs vehicle (limited proteolysis) (log2 ratio); higher = more trypsin-susceptible (destabilized); conditions: ligand concentration: 20 uM; sample: mouse liver crude lysate; replicate design: treated separately
staurosporine [2] = compound: T1, staurosporine; test: as above; conditions: ligand concentration: 20 uM; sample: K562 cleared lysate; digestion: 4 min, 22 C (HT-PELSA RT4min, Orbitrap Astral)

Chain of UniProt Q61268 (Q61268 whole entry): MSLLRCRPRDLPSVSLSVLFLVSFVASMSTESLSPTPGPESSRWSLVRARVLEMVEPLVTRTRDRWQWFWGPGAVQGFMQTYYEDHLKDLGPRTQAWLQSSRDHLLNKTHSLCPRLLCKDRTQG
Chain of UniProt P14685 (P14685 whole entry): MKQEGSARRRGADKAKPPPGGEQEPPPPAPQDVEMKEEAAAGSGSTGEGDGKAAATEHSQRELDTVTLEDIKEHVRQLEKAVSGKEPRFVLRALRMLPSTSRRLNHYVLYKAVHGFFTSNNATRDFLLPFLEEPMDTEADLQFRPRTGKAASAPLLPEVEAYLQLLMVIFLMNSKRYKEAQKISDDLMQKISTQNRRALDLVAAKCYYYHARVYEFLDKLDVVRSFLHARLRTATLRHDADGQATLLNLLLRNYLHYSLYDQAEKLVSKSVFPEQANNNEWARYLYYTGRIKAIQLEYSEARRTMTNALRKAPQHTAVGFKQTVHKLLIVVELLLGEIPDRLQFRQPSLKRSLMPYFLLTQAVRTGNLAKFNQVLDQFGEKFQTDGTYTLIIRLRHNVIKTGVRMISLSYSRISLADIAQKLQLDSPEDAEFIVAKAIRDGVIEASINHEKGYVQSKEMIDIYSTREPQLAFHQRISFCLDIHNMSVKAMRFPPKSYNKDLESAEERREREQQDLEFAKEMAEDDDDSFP
Chain of UniProt P24788 (P24788 whole entry): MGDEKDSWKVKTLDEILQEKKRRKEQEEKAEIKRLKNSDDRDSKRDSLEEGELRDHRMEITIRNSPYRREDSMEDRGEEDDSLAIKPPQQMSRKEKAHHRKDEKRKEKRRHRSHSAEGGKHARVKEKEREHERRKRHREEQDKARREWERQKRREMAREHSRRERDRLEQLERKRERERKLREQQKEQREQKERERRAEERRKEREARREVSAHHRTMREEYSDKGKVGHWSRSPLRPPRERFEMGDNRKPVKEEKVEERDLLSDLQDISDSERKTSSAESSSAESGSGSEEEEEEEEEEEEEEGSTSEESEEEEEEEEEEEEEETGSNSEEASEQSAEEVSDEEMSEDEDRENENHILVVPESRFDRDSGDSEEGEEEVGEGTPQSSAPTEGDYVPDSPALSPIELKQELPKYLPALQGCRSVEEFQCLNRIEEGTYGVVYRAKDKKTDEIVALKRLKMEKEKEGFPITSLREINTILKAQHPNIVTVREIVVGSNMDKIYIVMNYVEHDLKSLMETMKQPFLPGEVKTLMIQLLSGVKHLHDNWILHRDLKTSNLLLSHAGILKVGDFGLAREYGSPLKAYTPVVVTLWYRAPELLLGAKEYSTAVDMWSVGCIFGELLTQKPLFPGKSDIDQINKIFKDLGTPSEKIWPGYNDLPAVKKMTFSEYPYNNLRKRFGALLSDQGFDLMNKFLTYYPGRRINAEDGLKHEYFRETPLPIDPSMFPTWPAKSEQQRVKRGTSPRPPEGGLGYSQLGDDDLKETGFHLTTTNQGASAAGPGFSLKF
Chain of UniProt P14576 (P14576 whole entry): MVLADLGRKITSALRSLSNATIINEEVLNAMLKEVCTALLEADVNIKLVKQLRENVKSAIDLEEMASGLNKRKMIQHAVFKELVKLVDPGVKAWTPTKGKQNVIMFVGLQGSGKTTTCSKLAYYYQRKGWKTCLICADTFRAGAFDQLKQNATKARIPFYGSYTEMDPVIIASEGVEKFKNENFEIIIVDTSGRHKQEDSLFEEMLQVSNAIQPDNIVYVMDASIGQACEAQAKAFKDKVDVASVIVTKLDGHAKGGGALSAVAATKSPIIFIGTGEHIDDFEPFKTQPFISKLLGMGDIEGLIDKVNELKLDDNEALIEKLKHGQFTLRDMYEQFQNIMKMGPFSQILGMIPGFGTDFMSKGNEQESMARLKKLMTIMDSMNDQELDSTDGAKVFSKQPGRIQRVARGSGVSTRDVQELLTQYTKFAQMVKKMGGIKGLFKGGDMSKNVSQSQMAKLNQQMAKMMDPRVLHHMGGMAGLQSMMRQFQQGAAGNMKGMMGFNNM
Chain of UniProt P22102 (P22102 whole entry): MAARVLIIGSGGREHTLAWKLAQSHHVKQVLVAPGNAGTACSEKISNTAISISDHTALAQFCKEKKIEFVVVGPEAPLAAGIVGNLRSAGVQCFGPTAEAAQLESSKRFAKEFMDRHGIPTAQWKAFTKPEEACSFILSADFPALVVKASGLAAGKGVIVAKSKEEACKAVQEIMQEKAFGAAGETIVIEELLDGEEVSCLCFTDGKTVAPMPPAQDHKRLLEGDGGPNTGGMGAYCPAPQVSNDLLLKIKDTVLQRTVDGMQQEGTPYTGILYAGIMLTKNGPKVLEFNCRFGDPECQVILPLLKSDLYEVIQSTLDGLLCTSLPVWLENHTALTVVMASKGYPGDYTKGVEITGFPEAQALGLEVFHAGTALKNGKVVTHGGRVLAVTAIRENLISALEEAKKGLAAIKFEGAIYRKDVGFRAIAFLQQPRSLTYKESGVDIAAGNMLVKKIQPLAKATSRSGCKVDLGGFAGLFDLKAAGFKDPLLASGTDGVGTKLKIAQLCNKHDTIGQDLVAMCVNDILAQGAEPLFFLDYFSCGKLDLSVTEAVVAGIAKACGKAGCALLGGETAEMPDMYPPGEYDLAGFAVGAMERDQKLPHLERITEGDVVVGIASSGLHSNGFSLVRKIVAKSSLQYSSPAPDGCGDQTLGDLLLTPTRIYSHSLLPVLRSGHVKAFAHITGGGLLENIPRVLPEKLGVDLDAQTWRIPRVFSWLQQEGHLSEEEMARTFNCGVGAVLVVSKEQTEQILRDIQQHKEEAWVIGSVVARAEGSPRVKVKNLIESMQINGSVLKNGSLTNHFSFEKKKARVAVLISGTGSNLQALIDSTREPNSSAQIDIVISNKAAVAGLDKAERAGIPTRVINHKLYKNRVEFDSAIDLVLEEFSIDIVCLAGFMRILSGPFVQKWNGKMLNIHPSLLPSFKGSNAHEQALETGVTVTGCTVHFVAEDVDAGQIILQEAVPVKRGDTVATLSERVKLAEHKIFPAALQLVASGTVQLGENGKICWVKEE
Chain of UniProt Q64310 (Q64310 whole entry): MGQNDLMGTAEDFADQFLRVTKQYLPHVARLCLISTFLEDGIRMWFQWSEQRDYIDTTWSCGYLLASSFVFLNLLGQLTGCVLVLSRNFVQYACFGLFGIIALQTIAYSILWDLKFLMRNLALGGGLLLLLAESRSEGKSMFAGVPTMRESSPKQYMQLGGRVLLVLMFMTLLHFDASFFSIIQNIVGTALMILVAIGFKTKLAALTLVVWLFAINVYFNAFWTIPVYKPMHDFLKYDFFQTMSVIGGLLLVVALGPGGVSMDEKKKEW
Chain of UniProt Q8C4X2 (Q8C4X2 whole entry): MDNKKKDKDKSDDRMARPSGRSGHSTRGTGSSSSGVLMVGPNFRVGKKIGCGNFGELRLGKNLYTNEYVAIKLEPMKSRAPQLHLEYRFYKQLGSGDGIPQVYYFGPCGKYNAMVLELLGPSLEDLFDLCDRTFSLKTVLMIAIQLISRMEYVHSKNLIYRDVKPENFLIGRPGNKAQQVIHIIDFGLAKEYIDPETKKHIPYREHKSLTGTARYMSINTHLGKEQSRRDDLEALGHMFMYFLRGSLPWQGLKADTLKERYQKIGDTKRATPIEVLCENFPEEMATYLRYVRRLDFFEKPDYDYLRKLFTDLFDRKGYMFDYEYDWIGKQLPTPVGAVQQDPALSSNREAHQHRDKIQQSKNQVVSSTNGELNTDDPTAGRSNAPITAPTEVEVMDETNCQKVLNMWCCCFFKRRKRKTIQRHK
Chain of UniProt Q8BTH8 (Q8BTH8 whole entry): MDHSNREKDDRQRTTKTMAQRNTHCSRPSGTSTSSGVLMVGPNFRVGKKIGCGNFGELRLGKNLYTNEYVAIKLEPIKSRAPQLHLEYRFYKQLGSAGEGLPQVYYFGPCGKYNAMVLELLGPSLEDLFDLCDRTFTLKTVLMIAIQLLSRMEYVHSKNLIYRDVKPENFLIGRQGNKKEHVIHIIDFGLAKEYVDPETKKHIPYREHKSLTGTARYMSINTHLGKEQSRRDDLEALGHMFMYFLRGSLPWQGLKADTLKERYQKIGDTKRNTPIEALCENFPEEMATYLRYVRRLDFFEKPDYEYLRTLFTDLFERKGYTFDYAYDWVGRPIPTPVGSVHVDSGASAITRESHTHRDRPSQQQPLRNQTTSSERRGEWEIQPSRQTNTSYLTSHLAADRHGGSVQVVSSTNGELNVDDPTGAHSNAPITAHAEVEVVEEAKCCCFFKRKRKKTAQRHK
Chain of UniProt Q9ET43 (Q9ET43 whole entry): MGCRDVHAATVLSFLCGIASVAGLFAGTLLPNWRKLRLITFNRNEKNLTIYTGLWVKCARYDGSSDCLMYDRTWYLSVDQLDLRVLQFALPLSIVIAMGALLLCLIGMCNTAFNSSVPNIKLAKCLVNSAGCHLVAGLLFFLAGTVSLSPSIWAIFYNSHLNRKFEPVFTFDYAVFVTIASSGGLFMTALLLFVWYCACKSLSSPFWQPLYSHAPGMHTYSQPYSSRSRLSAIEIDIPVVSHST
Chain of UniProt O88455 (O88455 whole entry): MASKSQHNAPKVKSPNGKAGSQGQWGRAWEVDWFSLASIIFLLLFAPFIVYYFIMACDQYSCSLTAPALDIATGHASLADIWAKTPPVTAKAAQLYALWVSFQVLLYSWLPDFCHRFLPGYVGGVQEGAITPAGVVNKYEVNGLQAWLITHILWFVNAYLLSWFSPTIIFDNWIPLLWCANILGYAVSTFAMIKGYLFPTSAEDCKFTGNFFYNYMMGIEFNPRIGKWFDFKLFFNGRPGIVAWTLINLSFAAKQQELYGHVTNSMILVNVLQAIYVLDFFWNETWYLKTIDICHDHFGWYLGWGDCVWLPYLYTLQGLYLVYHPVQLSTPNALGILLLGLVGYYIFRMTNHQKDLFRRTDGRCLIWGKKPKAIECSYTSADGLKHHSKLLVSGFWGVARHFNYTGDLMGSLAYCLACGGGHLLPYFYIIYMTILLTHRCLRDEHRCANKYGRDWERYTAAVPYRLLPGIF
Chain of UniProt P31532 (P31532 whole entry): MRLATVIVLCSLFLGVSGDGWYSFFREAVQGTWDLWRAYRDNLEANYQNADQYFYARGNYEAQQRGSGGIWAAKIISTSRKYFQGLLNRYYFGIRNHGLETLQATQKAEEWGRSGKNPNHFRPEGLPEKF

Target	log2 fold change (staurosporine [1])	log2 fold change (staurosporine [2])
UniProt P14685 (peptide sequence: ISLADIAQK, peptide start residue: 413)	-0.355	–
UniProt Q8BTH8 (peptide sequence: GSLPWQGLK, peptide start residue: 245)	-0.593	–
UniProt O88455 (peptide sequence: LLVSGFWGVAR, peptide start residue: 390)	0.757	–
UniProt Q61268 (peptide sequence: TQAWLQSSR, peptide start residue: 94)	0.77	–
UniProt Q9ET43 (peptide sequence: SRLSAIEIDIPVVSHST, peptide start residue: 228)	-0.532	–
GART (peptide sequence: GDTVATLSER, peptide start residue: 966) (UniProt P22102)	–	0.425
UniProt P14576 (peptide sequence: SAIDLEEMASGLNKRK, peptide start residue: 58)	0.95	–
UniProt P31532 (peptide sequence: KYFQGLLNR, peptide start residue: 81)	0.505	–
UniProt Q64310 (peptide sequence: SMFAGVPTMR, peptide start residue: 140)	0.247	–
UniProt Q8C4X2 (peptide sequence: DVKPENFLIGRPGNK, peptide start residue: 162)	-1.22	–
UniProt P24788 (peptide sequence: YLPALQGCR, peptide start residue: 414)	-0.33	–
